Active and inactive are the calls of the source. Rule for the calls: active = hit-call score of the fitted dose curve at least 0.9, where 1 is the maximum; inactive = score below 0.9.
How the values were obtained:
[1] = target: Transcription factor E2F1 (Homo sapiens) (UniProt Q01094); experiment: ATG_E2F_CIS: Attagene CIS-FACTORIAL HepG2 Assay for human E2F Transcription Factor 1 (AID 2282935); conditions: HepG2 Attagene cis-reporter, E2F reporter RNA transcripts; actives raise or lower the signal
Procedure, shortened: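 Cis-element reporter mRNA induction in transiently transfected HepG2, 24 h exposure. Activity fitted in both directions relative to DMSO negative control.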

[2] = ATG_E_Box_CIS: Attagene CIS-FACTORIAL HepG2 Assay for human Enhancer Box (E-box) (AID 2282936); conditions: HepG2 E-box cis-reporter transcription, actives raise or lower the signal
Procedure, shortened: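 Cells: HepG2 (human liver), transient MRTU transfection. Exposure 24 h. RNA → oligo(dT) RT → PCR → 6-FAM label → HpaI → CE. Activity fitted both directions relative to DMSO.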

[3] = ATG_M_61_CIS: Attagene CIS-FACTORIAL HepG2 Assay for M61 Transcription Factor (Internal Marker) (AID 2282937); conditions: HepG2 Attagene CIS-FACTORIAL M61 internal marker reporter; actives raise or lower the signal
Procedure, shortened: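 Using transiently transfected HepG2 liver cells, reporter transcript levels were assessed 24 h post-dosing by RT-PCR and capillary electrophoresis. Changes in either direction were fitted relative to DMSO controls.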

[4] = ATG_EGR_CIS: Attagene CIS-FACTORIAL HepG2 Assay for human Early Growth Response 1 (EGR1) (AID 2282938); conditions: HepG2 Attagene CIS-FACTORIAL EGR reporter mRNA; actives raise or lower the signal
Procedure, shortened: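 Fluorescent capillary-electrophoresis signal of reporter cDNA fragments serves as read-out. HepG2 cells bear transiently transfected cis-promoter reporter units and are exposed 24 h; gain- or loss-of-signal is fitted against DMSO.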

[5] = ATG_M_19_CIS: Attagene CIS-FACTORIAL HepG2 Assay for M19 Transcription Factor (Internal Marker) (AID 2282939); conditions: HepG2 Attagene CIS-FACTORIAL M19 internal marker reporter; actives raise or lower the signal
Procedure, shortened: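 Internal marker readout, fitted in both directions against DMSO, from HepG2 cells carrying transfected cis-element reporter constructs; RT-PCR and capillary electrophoresis of reporter mRNA after 24 h exposure.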

[6] = ATG_ERE_CIS: Attagene CIS-FACTORIAL HepG2 Assay for Estrogen Response Element (ERE) (AID 2282940); conditions: HepG2 ERE cis-reporter, Attagene RNA transcript; actives raise or lower the signal
Procedure, shortened: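 After 24 h compound treatment, RNA from transfected HepG2 cells was reverse-transcribed, reporter cDNA PCR-amplified, FAM-labelled, HpaI-cut and resolved by capillary electrophoresis. ERE-driven cis reporter transcripts reflect endogenous factors; gain or loss scored against DMSO.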

[7] = ATG_Ets_CIS: Attagene CIS-FACTORIAL HepG2 Assay for human Erythroblast Transformation Specific (ETS) (AID 2282941); conditions: HepG2 ETS cis-reporter transcription, actives raise or lower the signal
Procedure, shortened: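 After transient cis-reporter transfection, HepG2 cells receive test chemical for 24 h. Reporter mRNA levels, measured by RT-PCR and capillary electrophoresis fluorescence, are analysed bidirectionally relative to the DMSO baseline.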

[8] = target: Hepatocyte nuclear factor 3-beta (Homo sapiens) (UniProt Q9Y261); experiment: ATG_FoxA2_CIS: Attagene CIS-FACTORIAL HepG2 Assay for human Forkhead box A2 (FOXA2) (AID 2282942); conditions: HepG2 cis-reporter transcription factor activity, 24 h; actives raise or lower the signal
Procedure, shortened: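 Fluorescence signal of reporter cDNA fragments, separated by capillary electrophoresis, reflects endogenous transcription factor activity in transfected HepG2 after 24 h. Both increases and decreases fitted against DMSO.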

[9] = ATG_FoxO_CIS: Attagene CIS-FACTORIAL HepG2 Assay for human Forkhead box O (FoxO) (AID 2282943); conditions: HepG2 Attagene cis-reporter, FoxO element, mRNA; actives raise or lower the signal
Procedure, shortened: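 Endogenous transcription factor activity read from multiplexed cis-promoter reporter transcripts in transiently transfected HepG2, 24 h after dosing. Reporter RNA measured via RT-PCR plus capillary electrophoresis of FAM-labeled products; gain or loss relative to DMSO.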

[10] = ATG_GATA_CIS: Attagene CIS-FACTORIAL HepG2 Assay for human GATA Binding Protein (AID 2282944); conditions: HepG2 GATA cis-element reporter, Attagene multiplex mRNA; actives raise or lower the signal
Procedure, shortened: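 Reporter transcripts from a GATA cis-regulated unit, among multiplexed reporters in transfected HepG2 cells, were measured by RT-PCR with capillary electrophoresis after 24 h dosing. Induction or loss scored relative to DMSO.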

Measured: AC50

Hepatocyte nuclear factor 3-beta (Homo sapiens), sequence (Q9Y261 whole entry, looked up, the tested form may be a part): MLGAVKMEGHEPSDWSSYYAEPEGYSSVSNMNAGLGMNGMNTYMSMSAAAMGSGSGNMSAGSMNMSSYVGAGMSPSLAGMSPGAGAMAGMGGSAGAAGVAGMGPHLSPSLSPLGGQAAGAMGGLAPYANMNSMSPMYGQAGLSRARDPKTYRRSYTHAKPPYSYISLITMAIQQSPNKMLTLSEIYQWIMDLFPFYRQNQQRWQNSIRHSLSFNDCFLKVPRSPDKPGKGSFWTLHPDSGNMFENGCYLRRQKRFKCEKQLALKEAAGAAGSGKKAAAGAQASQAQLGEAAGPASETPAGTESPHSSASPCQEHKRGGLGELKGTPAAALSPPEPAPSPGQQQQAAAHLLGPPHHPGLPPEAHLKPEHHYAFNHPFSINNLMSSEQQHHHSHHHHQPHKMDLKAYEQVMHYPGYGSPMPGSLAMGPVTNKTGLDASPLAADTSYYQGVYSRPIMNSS
Transcription factor E2F1 (Homo sapiens), sequence (Q01094 whole entry, looked up): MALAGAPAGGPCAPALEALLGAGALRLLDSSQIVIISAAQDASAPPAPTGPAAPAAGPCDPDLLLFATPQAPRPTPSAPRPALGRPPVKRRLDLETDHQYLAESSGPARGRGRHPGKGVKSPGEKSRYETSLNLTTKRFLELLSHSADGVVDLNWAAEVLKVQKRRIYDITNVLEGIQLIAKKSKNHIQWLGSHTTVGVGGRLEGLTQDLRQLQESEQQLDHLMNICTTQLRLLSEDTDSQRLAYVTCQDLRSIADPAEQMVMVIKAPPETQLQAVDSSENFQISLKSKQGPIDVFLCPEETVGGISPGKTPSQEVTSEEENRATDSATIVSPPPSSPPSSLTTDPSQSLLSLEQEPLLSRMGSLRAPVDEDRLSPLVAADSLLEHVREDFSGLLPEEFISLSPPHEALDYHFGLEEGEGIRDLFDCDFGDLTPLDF

CCCCOc1ccc(N)cc1
inactive: [1] | [2] | [3] | [4] | [5] | [6] | [7] | [8] | [9] | [10]

O=C(O)C(F)(F)C(F)(F)F
inactive: [1] | [2] | [3] | [4] | [5] | [6] | [7] | [8] | [9] | [10]

Cc1cc(C)cc(O)c1
inactive: [1] | [2] | [3] | [4] | [5] | [6] | [7] | [8] | [9] | [10]

CCCCCCOC(=O)c1ccccc1
inactive: [1] | [2] | [3] | [4] | [5] | [6] | [7] | [8] | [9] | [10]

FC(F)(F)C(F)(F)C(F)(F)N(C(F)(F)C(F)(F)C(F)(F)F)C(F)(F)C(F)(F)C(F)(F)F
inactive: [1] | [2] | [3] | [4] | [5] | [6] | [7] | [8] | [9] | [10]

O=C(O)C=C(C(F)(F)F)C(F)(F)F
inactive: [1] | [2] | [3] | [4] | [5] | [6] | [7] | [8] | [9] | [10]

CCCCCCC(C)OC(=O)CCCCC(=O)OC(C)CCCCCC (configuration not stated)
inactive: [1] | [2] | [3] | [4] | [5] | [6] | [7] | [8] | [9] | [10]

CCCCOCCOCCOC(=O)CCCCC(=O)OCCOCCOCCCC
inactive: [1] | [2] | [3] | [4] | [5] | [6] | [7] | [8] | [9] | [10]

C=CC(F)(F)C(F)(F)C(F)(F)C(F)(F)C(F)(F)C(F)(F)C(F)(F)C(F)(F)C=C
active: [6] 4.46 µM
inactive: [1] | [2] | [4] | [5] | [7] | [8] | [9] | [10]

Cc1ccc(S(=O)(=O)NCl)cc1
inactive: [1] | [2] | [3] | [4] | [5] | [6] | [7] | [8] | [9] | [10]

O=C(O)C(F)(F)C(F)(F)C(F)(F)C(F)(F)F
inactive: [1] | [2] | [3] | [4] | [5] | [6] | [7] | [8] | [9] | [10]

OCC(F)(F)C(F)(F)C(F)(F)C(F)F
inactive: [1] | [2] | [3] | [4] | [5] | [6] | [7] | [8] | [9] | [10]

O=C(O)C(F)(OC(F)(F)C(F)(OC(F)(F)C(F)(F)C(F)(F)F)C(F)(F)F)C(F)(F)F (configuration not stated)
inactive: [1] | [2] | [3] | [4] | [5] | [6] | [7] | [8] | [9] | [10]

NC(=O)C(F)(F)C(F)(F)C(F)(F)C(F)(F)F
inactive: [1] | [2] | [4] | [5] | [6] | [7] | [8] | [9] | [10]

CCN(Cc1cccc(S(=O)(=O)O)c1)c1ccc(C(=C2C=CC(=[N+](CC)Cc3cccc(S(=O)(=O)O)c3)C=C2)c2ccc(O)cc2S(=O)(=O)[O-])cc1
active: [6] 16.8 µM
inactive: [1] | [2] | [4] | [5] | [7] | [8] | [9] | [10]
